# Experimental data taken from the supplement of paper PMC6555819.
# Test system: PPARg:RXRa (NR concentration 180 nM, RXRa partner concentration 90 nM)
# Assay: PBM binding z-score (relative to random genomic background probes); higher = stronger binding; sequences stand for … in GC…GCGATTGACAGCGTAGAATGAAGG
# Procedure, shortened: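 Ligand-free nuclear receptor dimers were bound for 1 h to custom Agilent 4×180K protein-binding microarrays. Detection used antibodies against each partner (one per run). Binding z-scores rest on regression-normalized fluorescence, with random background probes as the reference.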
row,Sequence,PBM binding z-score
1,ATCGAAAGGTCGACGAGGTGAATATACACCGTTT,3.21
2,CGTCCTAGGTCAAGGTCAGTGAAAGAGACTCGAA,4.31
3,CTCGAAAGGTCGTGCTCAGGTGAGCATACCAAAC,3.03
4,ATCGAAAGGTCGAAGGTGAGTATACCCACCCGAA,4.53
5,CCGGCTGGGGCAGAAAGGTTACCATACCATCCGG,0.79
6,AGAATGAGGTTATTAAGACCAGGGAATTGCGGTC,1.57
7,ATCGAACGGTCGAAGGTGAGTATACCCACCCGAA,1.03
8,CATACAGGGTCAGCTAGGCAAGAGTAGGGACGGC,3.37
9,AGAATGAGGTTAAGATCAGGGAAACAGAATACAT,2.46
10,ACAGACAGGTGAGGGAAGGTAACTCAGCTGGACG,0.791
11,GCTAGTTGGTCAGTAGAAGGTCACACACCGGTCG,1.13
12,CCAGACAGGTGAGAAGGCAACTCAGCCTCGATTA,0.575
13,ATCTCTAGGTAAAGTTCCGTGAAAGATCGATAGA,0.291
14,TCTAGTTGGTCACGGAGGTCACGCACGACGGGTA,4.03
15,TTACCATGGTGAAAGGTCGTTGATGCACGCCTTG,5.88
16,CGAACTAGGTCATTGACAGGACATTGAATAGTAA,7.27
17,GGAACGAGGGCAAGTAGATAGCAGAGTTTGATGG,1.21
18,AGAACGAGGGCACGCTGAGTTGATCGCAGAGTAG,1.93
19,CATCCAGGGTCAGCTAGGCCAGAGTAGGGACGGC,2.97
20,CCGAGTAGGTTATGGGGAATTCAGGCAACGGTGA,1.46

row,Sequence,PBM binding z-score
1,ACTCGGAGGACAAAGGTCGGAGCTACGCCAGTGA,4.62
2,GGAACGAGGGCAAAGTTGACAGCATCTGTCGACG,8.22
3,TCTTGTTGATCAAGCAGGTTAAGAAAGCCTGAGT,-0.685
4,CCGAGTAGGTTATGGGGCCTTCAGGCAACGGTGA,1.43
5,TCTCGGAGGACGCGAAAGGTCAGAGCTCGACATC,1.67
6,TAGCCTAGGTCAGATTGGGCCAGTATACGCTATA,0.564
7,GATATTAGTTGAAAGGGCAACCGAATGATTCTCG,2.9
8,GGAACGAGGGCAAGCTGATAGCAGAGTTTGATGG,0.979
9,CCGACTGGGGCACGGTTACCATAACGCACAGCCA,1.8
10,GCAGACAGGTGGAACGCAGGTAACTCAGGGTGGC,0.342
11,AGAATGAGGCTATACGTAGATCAGGGAAGAAAGT,0.801
12,CCAGACAGGTGAGAAGGTACCTCAGCCTCGATTA,0.408
13,GCTAGCAGGCCATTTGCGTCACTCAATGACGGGC,0.189
14,ATCGAAAGTTCGACGAGGTGAGTATACACCGTTT,0.693
15,CCTCAGAGGACAACAGGAGGTCAGAGCTGCCAGA,0.662
16,CGTCAAAGTTCAACTAAGGTAACGTACAGCACGC,5.21
17,GAAACAGGGTCAAGGCCAGAGTACGCGTATTGAT,6.82
18,GCTTGTAGATCAAGGTTAAGAACGACTAAGCTAA,1.12
19,TCTTGTAGATCAAAGGTTAAGAATGCCGAAGCCT,7.84
20,GCTTGTAGTTCAAGGTTAAGAAAGACTAAGCTAA,0.724
